Screening data deposited in PubChem by Broad Institute.
MITF inh: blocks MITF activity; TRPM1 promoter luciferase, luminescence, 24 h; inhibition, % (test concentration not listed); 0.28% of 37,000 active; AID 2240; in the data active = inhibition above about 85%; inconclusive = no clear call, values can overlap the other calls; inactive = below about 68%;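 also: human melanocyte line stably carrying TRPM1 promoter luciferase reporter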
Shh pathway inh: blocks Sonic Hedgehog signaling; Shh-LIGHT2 Gli-luciferase reporter, 30 h; 2.1% of 22,000 active; inhibition, % (test concentration not listed);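 active = mean inhibition across valid replicates above about 65%, limit read from the data; inconclusive = mean under the limit, yet half or more replicates past it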;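 also: pathway switched on by Shh-conditioned medium diluted 1 in 25 in low serum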
NOMO-1 viab: STK33 inhibitor candidate reducing NOMO-1 cell viability. NOMO-1 AML viability, CellTiter-Glo luminescence, 72 h. inhibition, % (test concentration not listed). 7.5% of 37,000 active. AID 2330; in the data active = inhibition above about 80%; inconclusive = no clear call, values can overlap the other calls
Numbers without * were called inactive. Hits are enriched below; roughly 7.8% of the tested compounds scored in any of these assays.

COc1ccc(CN(C)C[C@@H]2Oc3ccc(NS(=O)(=O)c4ccc(F)cc4)cc3CC(=O)N([C@@H](C)CO)C[C@@H]2C)cc1 was read as MITF inh 3.5, Shh pathway inh 8.9 and NOMO-1 viab 15.4.
Cc1cc2ccccc2n2c(SCC(=O)NCc3ccco3)nnc12 was read as MITF inh 26.8 and NOMO-1 viab 111.5*.
C[C@H](CO)N1C[C@H](C)[C@@H](CN(C)C(=O)Nc2ccc(C(F)(F)F)cc2)Oc2ccc(NC(=O)Nc3ccccc3)cc2C1=O was read as MITF inh -1.4, Shh pathway inh -31.3 and NOMO-1 viab 2.1.
For C[C@H](CO)N1C[C@H](C)[C@@H](CN(C)Cc2ccc3c(c2)OCO3)Oc2c(NC(=O)Nc3ccc(C(F)(F)F)cc3)cccc2C1=O the results were MITF inh 42.3, Shh pathway inh 12.6 and NOMO-1 viab 103.8*.
For C[C@H](CO)N1C[C@H](C)[C@H](CN(C)Cc2ccc(Cl)c(Cl)c2)Oc2ccc(NC(=O)CCCCCC(=O)Nc3ccccc3N)cc2C1=O the results were MITF inh 35.1 and NOMO-1 viab 132.6*.
`CCc1cc2c(=O)c(-c3nc(C)cs3)c(CCC(=O)O)oc2cc1O` gave MITF inh 28.5 and NOMO-1 viab 26.8.
For COc1ccc(CN(C)C[C@@H]2OCCCC[C@@H](C)Oc3ccc(NS(=O)(=O)c4ccc(OC)cc4)cc3C(=O)N([C@H](C)CO)C[C@@H]2C)cc1 the results were MITF inh -7.4 and NOMO-1 viab 15.2.
Screening NC(N)=Nc1nc(-c2ccc(-c3ccccc3)cc2)cs1 returned MITF inh -76.0, Shh pathway inh -9.1 and NOMO-1 viab 114.7*.
Screening C[C@H]1CN([C@@H](C)CO)C(=O)c2cccc(NC(=O)C3CC3)c2O[C@@H]1CN(C)S(=O)(=O)c1cn(C)cn1 returned MITF inh -2.2, Shh pathway inh -29.5 and NOMO-1 viab 10.7.
For CCCCC1=NC2(CCCC2)C(=O)N1Cc1ccc(-c2ccccc2-c2nn[nH]n2)cc1 the results were MITF inh 4.5, Shh pathway inh -20.9 and NOMO-1 viab -7.7.
`C[C@H]1CN([C@@H](C)CO)C(=O)c2cc(NC(=O)Nc3ccc(C(F)(F)F)cc3)ccc2O[C@H]1CN(C)CC1CCCCC1` gave MITF inh 9.3, Shh pathway inh 44.3 and NOMO-1 viab 105.1*.
For CC(C)n1cnc2c(Nc3cccc(Cl)c3)nc(NCCO)nc21 the results were MITF inh 11.0, Shh pathway inh 75.4* and NOMO-1 viab 31.0.
For Cn1c(SCc2ccccc2C#N)nnc1-c1ccncc1 the results were MITF inh -1.5 and NOMO-1 viab 2.1.
For C[C@H](CO)N1C[C@H](C)[C@H](CN(C)S(=O)(=O)c2cccs2)Oc2ccc(NS(=O)(=O)c3cn(C)cn3)cc2C1=O the results were MITF inh -3.7 and NOMO-1 viab -11.1.
C[C@@H]1CN([C@@H](C)CO)C(=O)c2cc(NS(C)(=O)=O)ccc2O[C@H]1CN(C)Cc1ccncc1 was read as MITF inh -4.2, Shh pathway inh -20.8 and NOMO-1 viab 1.6.
C[C@@H]1CCCCO[C@H](CN(C)Cc2ccc(Cl)c(Cl)c2)[C@@H](C)CN([C@H](C)CO)C(=O)c2cc(NC(=O)Cc3ccccc3)ccc2O1 was read as MITF inh 15.3, Shh pathway inh 3.7 and NOMO-1 viab 44.3.
Screening C[C@@H]1CN([C@H](C)CO)C(=O)c2cccc(NC(=O)Nc3ccccc3)c2O[C@@H]1CN(C)Cc1ccc(C(=O)O)cc1 returned MITF inh -17.5, Shh pathway inh -7.0 and NOMO-1 viab -18.4.
For C=C(C(=O)O[C@H]1C/C(C)=C\CC/C(CO)=C\[C@H]2OC(=O)C(=C)[C@H]12)C(O)CO (some centres not stated) the results were MITF inh -32.8, Shh pathway inh 17.6 and NOMO-1 viab 19.2.
Screening CC1CCC2(NC1)OC1CC3C4CC=C5CC(O[C@@H]6O[C@H](CO)[C@@H](O[C@@H]7O[C@@H](C)[C@H](O)[C@@H](O)[C@H]7O)[C@H](O)[C@H]6O)CCC5(C)C4CCC3(C)C1C2C (some centres not stated) returned MITF inh 2.7, Shh pathway inh 6.0 and NOMO-1 viab 6.8.
For COc1ccc(C(=O)NCCn2cc(SC(C)c3ccccc3)c3ccccc32)cc1 (configuration not stated) the results were MITF inh 20.3, Shh pathway inh 77.6* and NOMO-1 viab 128.8*.
Screening COC(=O)c1ccsc1NC(=O)CSc1nnnn1-c1ccccc1SC returned MITF inh 22.1 and NOMO-1 viab 5.7.
Screening COc1ccc(CN(C)C[C@@H]2Oc3ccc(NS(=O)(=O)c4ccc(F)cc4)cc3CC(=O)N([C@H](C)CO)C[C@H]2C)cc1 returned MITF inh 5.8 and NOMO-1 viab 17.4.
Screening Cc1noc(C)c1S(=O)(=O)N(C)C[C@@H]1Oc2c(NC(=O)C3CCOCC3)cccc2C(=O)N([C@H](C)CO)C[C@@H]1C returned MITF inh -9.5, Shh pathway inh -12.4 and NOMO-1 viab 4.7.
